The list is not random: actives were taken first. Their share in the collection is about 1.6%.
PERK inhibitor – blocks human PERK kinase; Q9NZJ5; CHO PERK-DD fusion, SEAP luminescence translation reporter; inhibition, % at 5.6 µM; actives 0.17% (n = 220,000); AID 1416;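 active = inhibition above the mean inhibition of all tested compounds plus 3 SD, set separately per screening campaign, cut at about 2.9% in these data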;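 note: PERK kinase domain activated by AP20187 dimerizer at 100 nM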
PABP polyA inh – blocks human PABP binding to poly(A) RNA. AID 2014. calls only at 35 µM. actives 1% (n = 290,000). fluorescence polarization. P11940;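 note: calls also rest on retests at 20 µM and on dose response follow-up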
MLLE-PAM2 inh – inhibitors of microRNA-mediated deadenylation, human PABP1 MLLE binding. GST-MLLE / FITC-PAM2 fluorescence polarization. inhibition, % at 20 µM. actives 0.36% (n = 360,000). AID 588489; in the data active = inhibition above about 35%, passing the limit was not always enough
eIF4E 4G PPI – blocks eIF4E binding to eIF4G. TR-FRET eIF4E-eIF4GI(517-606) binding, 2 h. inhibition, % at 21.7 µM. actives 0.37% (n = 220,000);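 active = inhibition above about 30%, limit read from the data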
eIF4H FP inh – inhibitors of RNA binding by human eIF4H; inhibition, % at 35 µM; eIF4H fluorescence polarization binding assay; Q15056; AID 2012; actives 0.94% (n = 290,000);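 note: calls also rest on retests at 20 µM and on dose response follow-up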
A number is an active result; n = inactive; u = inconclusive; x = no result shown; + = active, no number; [ ] = remark or other dose. Unless noted, the rule behind the calls is not given here.

SMILES	PERK inhibitor	PABP polyA inh	MLLE-PAM2 inh	eIF4E 4G PPI	eIF4H FP inh
C=CCN(C(=O)c1csnn1)C(C(=O)NCc1ccc(F)cc1)c1sccc1C (centres undefined)	x	n	n	x	n
Cc1cccc(NC(=O)CN2C(=O)N/C(=C\c3ccc(-c4cccc(C(=O)O)c4)o3)C2=O)c1	n	+	n	n	79.2
COc1ccc(OC)c(S(=O)(=O)N2CCCCC2C(=O)N2CCN(c3ccccn3)CC2)c1 (centres undefined)	n	n	38	n	n
CCOc1cc(N2CCOCC2)c(OCC)cc1NS(=O)(=O)c1ccc(Cl)s1	n	n	n	n	97.4
Cc1cc(C)cc(N2C(=O)CC(Sc3ccccc3C(=O)O)C2=O)c1 (centres undefined)	n	n	41	n	n
CC(C)Cc1cc(C(=O)Nc2ccc(F)cc2F)no1	n	n	n	n	n
COC(=O)C1=C(O)/C(=C\c2cc(C)n(-c3ccc(F)cc3)c2C)N=C1C	n	+	n	n	n
O=C1/C(=C/Nc2ccc3c(c2)OCO3)CCc2ccccc21	n	n	n	n	n
COc1ccc(Cl)cc1NC(=O)CN1C(=O)CC(C)S(=O)(=O)c2ccccc21 (centres undefined)	n	n	n	n	n
CC(=O)Nc1ccc2sc(C)nc2c1	n	n	n	64	n
O=C(NC1CCCCCC1)C(=S)NCCc1ccccc1	n	n	44	n	n
O=c1[nH]c(Nc2ccc(F)cc2)cc2ccccc12	n	+	n	n	n
CSC1=NC=C(C#N)C2=NC(c3c(Cl)cccc3Cl)NN12 (centres undefined)	x	x	n	x	x
Cc1c(C)n(C(=O)CSc2nc3ccccc3[nH]2)c2ccccc12	n	+	n	n	67.7
CSc1sc(C)cc1C1C(C#N)=C(N)N(c2cccnc2)C2=C1C(=O)CC(C)(C)C2 (centres undefined)	n	n	n	n	n
COc1ccc(C(=O)NCc2ccc(F)cc2)cc1S(=O)(=O)N1CCCC1	x	x	n	x	x
Oc1ccc2ccccc2c1C1Nc2cccc3cccc(c23)N1	n	+	n	n	76.6
CCCOC1CCCN(C(=O)c2ccc3oc(C(C)C)nc3c2)C1 (centres undefined)	x	n	n	x	n
Cc1noc(C)c1C(=O)Nc1ccc(-c2nnc3n2CCCCC3)cc1	x	x	n	x	x
CCOc1ccc(N(C(=O)c2ccc(S(=O)(=O)N3CCCC3)cc2)C2C=CS(=O)(=O)C2)cc1 (centres undefined)	x	n	n	x	n
Cc1ccc(CN2C(=O)N/C(=C\c3cccn3-c3cccc(C(=O)O)c3)C2=O)cc1	n	+	n	n	n
N#Cc1c(-c2ccco2)cc(C2CC2)nc1N	n	n	n	n	n
O=C(CSc1nc2ccccc2[nH]1)N1CCCCC1	n	n	n	n	n
CC(C)(C)c1ccc(C(=O)NC(=S)Nc2ccc(N3CCOCC3)cc2)cc1	n	+	n	n	n
CC1(C)[C@H]2CC=C(CN3CCC(N4CCC(C(=O)N5CCCC5)CC4)CC3)[C@@H]1C2	n	n	n	n	n
SMILES	PERK inhibitor	PABP polyA inh	MLLE-PAM2 inh	eIF4E 4G PPI	eIF4H FP inh
Cc1ccc(/C=C2\Oc3cc(OCC(=O)NN)ccc3C2=O)o1	x	n	n	x	72.6
COc1cc2c(C#N)c(N3CCCCC3)nc(N)c2c(N)n1	n	+	n	n	91
C=CCSc1nc2c(c(=O)[nH]c(=O)n2C)n1C(C)C	n	n	41	n	n
N#C/C(=C\c1ccc(-c2ccc(C(=O)O)cc2)o1)C(=O)Nc1ccc(F)cc1	x	+	n	x	87.0
Cc1c(CCC(=O)O)c(=O)oc2c(C)c3occ(-c4ccc(Br)cc4)c3cc12	x	+	n	x	72
CC(=O)N1CCN(CC(=O)Nc2cc(S(=O)(=O)N3CCOCC3)ccc2C)CC1	n	n	n	n	n
CC/C(=N\Nc1ccc([N+](=O)[O-])cc1)c1ccccc1	n	+	n	n	n
COc1ccc(CNC(=O)C[C@H]2C[C@H](C(=O)N(C(C)C)C(C)C)[C@@]3(C)c4[nH]c5cc(-c6ccco6)ccc5c4CCN3C2=O)cc1OC	x	x	n	x	x
COc1cccc2c(=O)c3cccc(N)c3[nH]c12	n	+	n	n	94.4
COc1ccc(C(=S)N2CCC(C(N)=O)CC2)cc1Br	n	n	41.9	n	n
O=C(Nc1ccc2c(c1)OCO2)c1cc2ncc(Br)cn2n1	n	+	n	x	54.0
Cc1ccc(Cc2c(-c3ccc(F)cc3)nc3c(Cl)cc(C(F)(F)F)cn23)cc1	x	x	n	x	x
O=C(N/N=C/c1ccncc1)c1cc2ccccc2cc1O	x	n	n	x	n
CC(C)(C)C(=O)NC1CC2CCCC(C1)N2C(=O)Nc1cccc(Cl)c1 (centres undefined)	x	n	n	x	n
Nc1[nH]c2cc([N+](=O)[O-])ccc2c1-c1ccccn1	x	+	n	x	n
OCCc1c[nH]c2ccc(C(F)(F)F)cc12	x	n	n	x	n
C/C(=N\Nc1ncnc2sc(C)c(C)c12)c1ccccn1	x	+	n	x	u
N#Cc1c(N)nc2c(c1-c1ccccc1)CCCC2	n	n	n	n	n
O=C1CC(=O)N(Cc2ccco2)C(=S)N1	n	+	n	n	63.5
OC1CCC(Nc2ncnc3sccc23)CC1 (centres undefined)	x	n	n	x	n
Nc1nc2ccc([N+](=O)[O-])cc2[nH]1	n	n	n	n	n
CCC12CCCN3CCc4c(n(c5ccccc45)C(O)(C(=O)OC)C1)C32 (centres undefined)	n	+	n	n	95.8
Cc1cc(C)nc(SCNC(=O)c2ccccc2)n1	n	n	43	n	n
O=C(O)c1ccccc1Nc1ccnc(Cl)n1	n	n	n	74.5	n
Cc1cscc(C)c1=S	x	x	38	x	x
SMILES	PERK inhibitor	PABP polyA inh	MLLE-PAM2 inh	eIF4E 4G PPI	eIF4H FP inh
COc1ccccc1C(=O)NCC(=O)N/N=C/c1cc(Br)ccc1OC(=O)/C=C\c1ccco1	n	n	n	n	n
O=C(NC1CCCCCC1)C(=S)NCc1ccccc1	n	n	n	n	n
CCOCCOC(=O)C1=C(C)Nc2ccc(C)cc2S1	n	n	n	n	n
O=C1CC(N2CCOCC2)C(=O)N1CCN1C(=O)CC(N2CCOCC2)C1=O (centres undefined)	n	n	n	n	n
CCOC(=O)C1(C)CCN1C(=O)c1cc2ccccc2s1 (centres undefined)	x	x	n	x	x
Cc1ccc(NC(=O)COC(=O)/C=C/c2ccc(Br)o2)cc1S(=O)(=O)N(C)C	n	n	n	n	n
CN(C)CCCNc1c2c(nc3ccccc13)CCC2	x	+	n	x	n
CC(CC(=O)NC1CCCC1)c1ccccc1 (centres undefined)	n	+	n	n	n
c1coc(-c2ncc[nH]2)c1	n	+	n	n	102

Assay outcomes from PubChem.
